Consider 47 molecules from PubChem BioAssay (NCATS).

The nature of assay [1]: qHTS for Inhibitors of the Aldehyde Dehydrogenase Family (ALDH1A2, ALDH1A3, ALDH2, ALDH3A1) (AID 2061307). Also: nearly all actives have a fitted effect of over 50% in size. As to potency: test system not described further here; potency is read from the fitted curve at half-maximal effect. For orientation: Quantitative high-throughput screening tests each substance at several concentrations.
Assay [2] deals with Retinaldehyde dehydrogenase 3 (Homo sapiens) (UniProt P47895). In words: qHTS for Inhibitors of the Aldehyde Dehydrogenase Family (ALDH1A3) Confirmatory screens (AID 2061311). Also: nearly all actives have a fitted effect of over 60% in size. Also: potency is read from the fitted curve at half-maximal effect.
The target in assay [3] is Aldehyde dehydrogenase 1A1 (Homo sapiens) (UniProt P00352). Briefly: qHTS for Inhibitors of the Aldehyde Dehydrogenase Family (ALDH1A1) Confirmatory screens (AID 2061316). Also: nearly all actives have a fitted effect of over 65% in size. Also: potency is read from the fitted curve at half-maximal effect.
Assay [4] addresses Aldehyde dehydrogenase, mitochondrial (Homo sapiens) (UniProt P05091). In words: qHTS for Inhibitors of the Aldehyde Dehydrogenase Family (ALDH2) Primary screen (AID 2061308). Also: nearly all actives have a fitted effect of over 55% in size.
In assay [5] the target is Retinaldehyde dehydrogenase 3 (Homo sapiens) (UniProt P47895). Briefly: qHTS for Inhibitors of the Aldehyde Dehydrogenase Family (ALDH1A3) Primary screen (AID 2061315).
In assay [6] the target is Retinal dehydrogenase 2 (Homo sapiens) (UniProt O94788). Briefly: qHTS for Inhibitors of the Aldehyde Dehydrogenase Family (ALDH1A2) Confirmation screens (AID 2061314). Also: nearly all actives have a fitted effect of over 65% in size. Also: potency is read from the fitted curve at half-maximal effect.

Several values for one entry are separate records, joined by “and”; a condition that tells them apart may be missing. Equal values may be shown once. Results filed as inconclusive are left out. A call without a number means that no potency is given here. Activity calls are given as the source filed them. Calls follow the shape of the dose curve; as a rule, active = well fitted curve in the direction sought with a large enough effect; inconclusive = small, poorly fitted or top-dose-only effect, or another doubt; inactive = no such curve, though single readings can be large; an effect the other way counts as inactive or inconclusive.

For `CN(Cc1ccc(-c2ccc(C#N)cc2)o1)c1ccc(N2CCN(C(=O)OC(C)(C)C)CC2)cc1`, the values for the Potency in assay [1], in assay [2] and in assay [3] were 1.79 µM (active), 11.3 µM (active) and 11.3 µM (active), respectively.

Turning to `FC(F)(F)c1ccccc1-c1nc(NCc2ccc(-c3cccc4ccccc34)cc2)c2ccccc2n1`, the Potency entry in assay [4] was “inactive”.

On to `FC(F)(F)c1cc(Cl)cc(-c2ccc(CNc3nc(-c4ccccc4C(F)(F)F)nc4ccccc34)cc2)c1`, for which the Potency result in assay [4] was “inactive”.

For the molecule `CC(O)c1ccc(-c2ccc3ncnc(NCc4nccs4)c3c2)o1` (centres undefined), the Potency result in assay [1] and in assay [5] was “inactive” in each case. The Potency in assay [3] was 10.1 µM (active).

With `c1ccc2[nH]c(-c3ccc(NCc4ccc5c(c4)OCCO5)cc3)nc2c1`, the Potency entry in assay [4] is “inactive”.

On to `COc1ccnc(NC(=S)N2CCN(c3ccc(Cl)cc3Cl)CC2)c1`, for which the Potency in assay [1] was 11.2 µM (active); in assay [3], 5.65 µM (active).

Consider `CC(C)(C)OC(=O)N1CCN(c2ccc(NCc3ccoc3-c3ccc(C#N)cc3)cc2)CC1`, for which the Potency result in assay [4] is “inactive”.

In the case of `CN(C)c1ccc(-c2nc3ccccc3s2)cc1`, the Potency entry in assay [4] is “inactive”.

For the molecule `C[C@@H](O)c1ccc(-c2ccc3ncnc(NCc4cccs4)c3c2)o1`, the Potency entry in assay [1] and in assay [5] was “inactive” each time.

Consider `CC(=O)NC(c1cc(Cl)c2ccccc2c1O)C1CC1` (centres undefined), for which, in assay [4], the Potency result was “inactive”.

Turning to `Nc1ccccc1C(=O)NCc1ccco1`, the Potency result in assay [1] and in assay [5] was “inactive” each time.

For `COc1ccc(C2Nc3ccccc3C(=O)N2Cc2ccccc2)cc1OCc1ccc(NC(C)=O)cc1` (centres undefined), the Potency result in assay [4] was “inactive”.

Consider `Cc1ccc(CN(C)c2ncnc3ccc(-c4ccc5c(c4)OCO5)cc23)o1`, for which the values for the Potency in assay [1] and in assay [3] were 15.8 µM (active) and 8.96 µM (active), respectively. Besides, the Potency entry in assay [5] was “inactive”.

As to `Cn1cc(CCn2cnc(-c3cnn(C)c3)c2-c2ccc(C#N)cc2)cn1`, the Potency entry in assay [4] is “inactive”.

As to `FC(F)(F)c1ccccc1-c1nc(NCc2ccc(-c3cccnc3)cc2)c2sccc2n1`, the Potency entry in assay [4] was “inactive”.

As for `CC(C)(C)c1ccc(-c2nnc(NC(=O)Nc3ccc4ccccc4c3)s2)cc1`, the Potency in assay [1] is 10.1 µM (active); in assay [3] it was 11.3 µM (active). Besides, the Potency entry in assay [5] was “inactive”.

On to `O=C1CCc2cc(S(=O)(=O)Nc3ccccc3-c3ccccc3)ccc2N1`, for which the Potency result in assay [4] is “inactive”.

As to `Cc1cc(C)nc(NC(=S)N2CCN(c3ccc(F)c(Cl)c3)CC2)c1`, the Potency is 7.08 µM (active) in assay [1] and 6.34 µM (active) in assay [3]. In assay [5], the Potency result was “inactive”.

As to `Cc1ccc(-c2cc(C(=O)Nc3ccccn3)c3ccccc3n2)cc1C`, in assay [4], the Potency entry is “inactive”.

Regarding `CC(=O)Nc1sc2c(c1-c1ccc(C#N)cc1)CCNC2`, the Potency entry in assay [1], in assay [5] and in assay [3] was “inactive” in each case.

In the case of `COc1ccc(C2Nc3cccc4cccc(c34)N2)cc1`, the Potency entry in assay [4] was “inactive”.

For the molecule `O=C(O)c1ccc(-c2noc(-c3ccccc3Cl)n2)cc1`, the Potency result in assay [4] was “inactive”.

With `c1cc2c3c(cccc3c1)NC(c1ccc3c(c1)OCO3)N2`, the Potency entry in assay [4] was “inactive”.

Take `O=C(NCCc1ccc(O)c(O)c1)c1cc2sccc2n1Cc1ccccc1`: the Potency entry in assay [4] was “inactive”.

Consider `O=C1c2ccccc2C(=O)N1c1cccc(=O)[nH]1`, for which the Potency result in assay [1], in assay [5] and in assay [3] was “inactive” each time.

For the molecule `Cc1ccnc(NC(=S)N2CCC(c3cccc(C(F)(F)F)c3)CC2)c1`, the Potency result in assay [4] was “inactive”.

In the case of `Cc1ccc(C)n1-c1cccc(C(=O)O)c1`, in assay [1], the Potency was 5.65 µM (active). In addition, in assay [5], the Potency entry is “inactive”.

For the molecule `CC(C)(C)NS(=O)(=O)c1cccc(Nc2nn3c(=O)c4ccccc4nc3s2)c1`, the Potency in assay [1] is 22.5 µM (active); in assay [3], 11.3 µM (active). Moreover, in assay [5], the Potency result is “inactive”.

Regarding `CCOCCCNC(=O)Nc1cc(C(=O)NCc2ccc(C(C)C)cc2)ccc1N1CCCC1`, the Potency in assay [1] is 0.726 µM (active); in assay [3] it was 2.89 µM (active).

With `FC(F)(F)c1cc(-c2ccc(CNc3nc(-c4ccccc4C(F)(F)F)nc4ccsc34)cc2)ccn1`, in assay [4], the Potency result is “inactive”.

Turning to `N#Cc1cccc(CSc2nc3ncc(Br)cc3[nH]2)c1`, the Potency entry in assay [4] was “inactive”.

Regarding `COc1ccc(OC)c(N2C(=O)C(Cl)=C(N3CCCCC3)C2=O)c1`, in assay [4], the Potency result is “inactive”.

For the molecule `COc1ccnc(NC(=S)N2CCN(c3cccc(Cl)c3Cl)CC2)c1`, the Potency in assay [1] was 10 µM (active); in assay [3], 4 µM (active).

For the molecule `COc1ccccc1-c1nc(-c2cccc(C(=O)O)c2)no1`, the Potency result in assay [4] is “inactive”.

Take `O=C(O)c1cccc(-c2noc(-c3ccc(C(F)(F)F)cc3)n2)c1`: the Potency result in assay [4] is “inactive”.

As for `O=C(Nc1ccccc1C(=O)O)c1ccccc1`, in assay [4], the Potency result was “inactive”.

As to `O=[N+]([O-])c1ccc(S(=O)(=O)Nc2cnc3ccccc3c2)cc1`, the Potency result in assay [1], in assay [5] and in assay [3] was “inactive” in each case.

For the molecule `O=C(O)c1ccc(-c2noc(-c3ccc(Cl)cc3)n2)cc1`, in assay [4], the Potency entry was “inactive”.

As to `Oc1ccc(CNc2ccccc2C(F)(F)F)c2cccnc12`, the Potency result in assay [4] is “inactive”.

For `CCCn1c(-c2ccc(F)cc2)nc2c(N3CCN(CCn4ccnc4)CC3)nc(C)nc21`, the Potency result in assay [4] is “inactive”.

Turning to `O=S(=O)(Nc1cccc2cccnc12)c1ccc2ccccc2c1`, the Potency result in assay [4] is “inactive”.

Turning to `CO[C@H]1c2cc(C(C)C)c(O)c(O)c2[C@@]23CCCC(C)(C)C2[C@@H]1OC3=O` (some centres undefined), in assay [4], the Potency entry is “inactive”. The Potency in assay [2] and in assay [6] was 6.97 µM (active) in each case.

As for `COc1cc(OC)c(C(CC(=O)N2CC(C)CC(C)C2)c2ccc3c(c2)OCO3)c(OC)c1` (centres undefined), the Potency result in assay [4] is “inactive”.

In the case of `O=[S+]([O-])(Nc1nccs1)c1ccc(NCc2cc(F)cc(Cl)c2O)cc1`, the Potency entry in assay [4], in assay [2], in assay [6] and in assay [5] was “inactive” each time.

With `COc1cccc(Nc2ccc(N3CCN(C(C)=O)CC3)cc2)c1OC`, the Potency result in assay [4] is “inactive”.

For `c1csc(CNc2ccc(N3CCCCC3)cc2)c1`, the Potency entry in assay [4] is “inactive”. For the same molecule, in assay [2], the Potency was 20.1 µM (active).

As for `CC(=O)c1ccc(N2CCN(S(=O)(=O)c3ccc4c(c3)C(Cl)(Cl)C(=O)N4)CC2)cc1`, the Potency result in assay [4] was “inactive”. Besides, the Potency in assay [2] is 2.82 µM (active) and 1.12 µM (active); in assay [6], 6.34 µM (active).
